The structures appear in SMILES notation. Results filed as inconclusive are left out. Activity calls are given as the source filed them. Calls follow the shape of the dose curve; as a rule, active = well fitted inhibition curve with a large enough effect; inconclusive = small, poorly fitted or top-dose-only effect; inactive = flat fitted curve, though single readings scatter.
% is scaled to controls: 0 for no effect and ±100 for the full control effect.

One experiment in a line: Drug repurposing screens with cells derived from glioblastoma tumor samples (AID 1345199). Also: nearly all actives have a fitted effect of over 40% in size. To be noted: GBM patient neurospheres viability, ATP luminescence, 48 h; at 20 µM (top of the series); tumour line C. The essentials:
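Primary testing used CD133+ neurospheres from four GBM patients, seven concentrations, 48 h exposure and ATP-based viability; confirmation added three slower-growing patient lines.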
`CCC(C)(CN(C)C)OC(=O)c1ccccc1` (stereo not given): the activity, negative = cell killing is -12.8% (inactive).

As for `CCN(CC)CCc1nc(-c2ccccc2)no1`, the activity, negative = cell killing was -35.3% (inactive).

`NS(=O)(=O)c1cc(C2(O)NC(=O)c3ccccc32)ccc1Cl` (stereo not given): the activity, negative = cell killing is 3.89% (inactive).

For `CC(C)(C)NCC(O)COc1cccc2c1CCC(=O)N2` (stereo not given), the activity, negative = cell killing was -4.91% (inactive).

Still in this experiment, the particulars now being: GBM patient neurospheres viability, ATP luminescence, 48 h; at 21.2 µM (top of the series); tumour line B.
On to `CCC(C)(CN(C)C)OC(=O)c1ccccc1` (stereo not given), for which the activity, negative = cell killing was -2.39% (inactive).

In the case of `CCN(CC)CCc1nc(-c2ccccc2)no1`, the activity, negative = cell killing was 0.0715% (inactive).

For `COc1ccc2cc(CCC(C)=O)ccc2c1`, the activity, negative = cell killing was -27.9% (inactive).

On to `NS(=O)(=O)c1cc(C2(O)NC(=O)c3ccccc32)ccc1Cl` (stereo not given), for which the activity, negative = cell killing was 6.28% (inactive).

In the case of `CC(C)(C)NCC(O)COc1cccc2c1CCC(=O)N2` (stereo not given), the activity, negative = cell killing is -10.6% (inactive).

Staying with this experiment, now noted: GBM patient neurospheres viability, ATP luminescence, 48 h; at 21.2 µM (top of the series); tumour line D.
Turning to `CCC(C)(CN(C)C)OC(=O)c1ccccc1` (stereo not given), the activity, negative = cell killing is -5.13% (inactive).

With `CCN(CC)CCc1nc(-c2ccccc2)no1`, the activity, negative = cell killing is 5.97% (inactive).

Regarding `NS(=O)(=O)c1cc(C2(O)NC(=O)c3ccccc32)ccc1Cl` (stereo not given), the activity, negative = cell killing was -20.6% (inactive).

For the compound `CC(C)(C)NCC(O)COc1cccc2c1CCC(=O)N2` (stereo not given), the activity, negative = cell killing was 12.4% (inactive).

The same experiment, now with this note: GBM patient neurospheres viability, ATP luminescence, 48 h; at 45.9 µM (top of the series); tumour line B.
For `CC1(C)S[C@@H]2[C@H](NC(=O)C(C(=O)O)c3ccccc3)C(=O)N2[C@H]1C(=O)O` (stereo not given in full), the activity, negative = cell killing is 2.69% (inactive).

Take `CC1CCN(CCCC(=O)c2ccc(F)cc2)CC1`: the activity, negative = cell killing is -15.8% (inactive).

For the compound `Cc1cccc(C)c1NC(=O)CC12CCCN1CCC2`, the activity, negative = cell killing is -10.6% (inactive).

For the compound `CC(O)CCCCn1c(=O)c2c(ncn2C)n(C)c1=O` (stereo not given), the activity, negative = cell killing is -11.9% (inactive).

Regarding `O=C1c2ccccc2C(=O)C1c1ccc(Br)cc1`, the activity, negative = cell killing is -20.2% (inactive).

`CCCCCCCC(=O)OCC(O)CO` (stereo not given): the activity, negative = cell killing was -0.0604% (inactive).

With `OCC(O)CS` (stereo not given), the activity, negative = cell killing was -7.05% (inactive).

Take `NCC1CCC(C(=O)Oc2ccc(CCC(=O)O)cc2)CC1` (stereo not given): the activity, negative = cell killing was -0.713% (inactive).

With `CC(CSC(=O)c1ccccc1)C(=O)N1C[C@@H](Sc2ccccc2)C[C@H]1C(=O)O` (stereo not given in full), the activity, negative = cell killing was -5.59% (inactive).

In the case of `O=C(Cn1ccnc1[N+](=O)[O-])NCCO`, the activity, negative = cell killing is -12.6% (inactive).

For the compound `COC(=O)c1ccccc1C(=O)c1ccc(OCCN2CCCCC2)cc1`, the activity, negative = cell killing was -26.9% (inactive).

Consider `Cc1cc(NC(=O)C2=C(O)c3ccccc3S(=O)(=O)N2C)no1`, for which the activity, negative = cell killing is -5.07% (inactive).

In the case of `Cc1ccccc1N=Nc1ccc(N=Nc2c(O)ccc3ccccc23)c(C)c1`, the activity, negative = cell killing was -15.7% (inactive).

As to `CCOc1ccccc1O[C@H](c1ccccc1)[C@H]1CNCCO1`, the activity, negative = cell killing is -15.3% (inactive).

Regarding `O=C(O)Cn1c(C(=O)Nc2nc(-c3ccccc3Cl)cs2)cc2ccccc21`, the activity, negative = cell killing is -16.8% (inactive).

On to `COc1ccccc1OC(=O)Oc1ccccc1OC`, for which the activity, negative = cell killing is -6.75% (inactive).

Turning to `O=C(CN1CCNCC1)NC1CCCCC1`, the activity, negative = cell killing is -13.1% (inactive).

With `CN1C(C)(C)CCCC1(C)C`, the activity, negative = cell killing is -6.99% (inactive).

Take `CC(C)c1cc2c(cc1S(=O)(=O)O)[C@@]1(C)CCC[C@@](C)(C(=O)O)[C@@H]1CC2`: the activity, negative = cell killing was -17.5% (inactive).

As to `CCOC(=O)c1cccnc1`, the activity, negative = cell killing is -7.07% (inactive).

On to `NC(=O)CC[C@@H](N)C(=O)O`, for which the activity, negative = cell killing is -5.88% (inactive).

As for `CC(C)CCOC(=O)c1ccc(N(C)C)cc1`, the activity, negative = cell killing was -5.37% (inactive).

Consider `COc1ccccc1Oc1c(NS(=O)(=O)c2ccc(C(C)(C)C)cc2)nc(-c2ncccn2)nc1OCCO`, for which the activity, negative = cell killing was -11.9% (inactive).

For the compound `O=C(O)Cc1cn(-c2ccccc2)nc1-c1ccc(Cl)cc1`, the activity, negative = cell killing was -17.9% (inactive).

Turning to `COc1nccnc1NS(=O)(=O)c1ccc(N)cc1`, the activity, negative = cell killing is 0.463% (inactive).

Regarding `OCCN1C[C@H](O)[C@@H](O)[C@H](O)[C@H]1CO`, the activity, negative = cell killing is -4.15% (inactive).

Consider `CN1CCN(C(=O)C2CCCCC2)CC1`, for which the activity, negative = cell killing was -7.62% (inactive).

In the case of `Nc1ncnc2c1ncn2[C@@H]1O[C@H](COP(=O)(O)O)[C@@H](O)[C@H]1O`, the activity, negative = cell killing was 4.49% (inactive).

Turning to `CCCCCCCCCCCCCCCCC(C(=O)O)C(O)(CC(=O)O)C(=O)O` (stereo not given), the activity, negative = cell killing is -24.2% (inactive).

As for `C[N+](C)(C)CC(O)CC(=O)[O-]` (stereo not given), the activity, negative = cell killing is -2.63% (inactive).

The experiment is the same for the next values; noted with them: GBM patient neurospheres viability, ATP luminescence, 48 h; at 45.9 µM (top of the series); tumour line D.
For `CC1(C)S[C@@H]2[C@H](NC(=O)C(C(=O)O)c3ccccc3)C(=O)N2[C@H]1C(=O)O` (stereo not given in full), the activity, negative = cell killing was -6.27% (inactive).

Consider `Cc1cccc(C)c1NC(=O)CC12CCCN1CCC2`, for which the activity, negative = cell killing was -15.8% (inactive).

For the compound `CC(O)CCCCn1c(=O)c2c(ncn2C)n(C)c1=O` (stereo not given), the activity, negative = cell killing is -16.4% (inactive).

For `O=C1c2ccccc2C(=O)C1c1ccc(Br)cc1`, the activity, negative = cell killing was -25.8% (inactive).

As for `CCCCCCCC(=O)OCC(O)CO` (stereo not given), the activity, negative = cell killing is -12.6% (inactive).

As to `OCC(O)CS` (stereo not given), the activity, negative = cell killing was -1.81% (inactive).

With `NCC1CCC(C(=O)Oc2ccc(CCC(=O)O)cc2)CC1` (stereo not given), the activity, negative = cell killing is -15% (inactive).

Consider `CC(CSC(=O)c1ccccc1)C(=O)N1C[C@@H](Sc2ccccc2)C[C@H]1C(=O)O` (stereo not given in full), for which the activity, negative = cell killing is 5.1% (inactive).

As to `O=C(Cn1ccnc1[N+](=O)[O-])NCCO`, the activity, negative = cell killing is -6.24% (inactive).

Take `Cc1cc(NC(=O)C2=C(O)c3ccccc3S(=O)(=O)N2C)no1`: the activity, negative = cell killing is -8.1% (inactive).

For the compound `Cc1ccccc1N=Nc1ccc(N=Nc2c(O)ccc3ccccc23)c(C)c1`, the activity, negative = cell killing is -2.5% (inactive).

With `O=C(O)Cn1c(C(=O)Nc2nc(-c3ccccc3Cl)cs2)cc2ccccc21`, the activity, negative = cell killing was -18.1% (inactive).

For the compound `COc1ccccc1OC(=O)Oc1ccccc1OC`, the activity, negative = cell killing was -3.45% (inactive).

Take `O=C(CN1CCNCC1)NC1CCCCC1`: the activity, negative = cell killing was -7.64% (inactive).

For `CN1C(C)(C)CCCC1(C)C`, the activity, negative = cell killing is 3.96% (inactive).

On to `CC(C)c1cc2c(cc1S(=O)(=O)O)[C@@]1(C)CCC[C@@](C)(C(=O)O)[C@@H]1CC2`, for which the activity, negative = cell killing is -7.28% (inactive).

For the compound `CCOC(=O)c1cccnc1`, the activity, negative = cell killing is -8.05% (inactive).

Take `NC(=O)CC[C@@H](N)C(=O)O`: the activity, negative = cell killing is 12.3% (inactive).

For `CC(C)CCOC(=O)c1ccc(N(C)C)cc1`, the activity, negative = cell killing was -2.75% (inactive).

For the compound `COc1ccccc1Oc1c(NS(=O)(=O)c2ccc(C(C)(C)C)cc2)nc(-c2ncccn2)nc1OCCO`, the activity, negative = cell killing is -7.18% (inactive).

On to `O=C(O)Cc1cn(-c2ccccc2)nc1-c1ccc(Cl)cc1`, for which the activity, negative = cell killing was -13.4% (inactive).

As to `COc1nccnc1NS(=O)(=O)c1ccc(N)cc1`, the activity, negative = cell killing was -17.5% (inactive).

As for `OCCN1C[C@H](O)[C@@H](O)[C@H](O)[C@H]1CO`, the activity, negative = cell killing was -2.64% (inactive).

On to `CN1CCN(C(=O)C2CCCCC2)CC1`, for which the activity, negative = cell killing was -7.41% (inactive).

Regarding `Nc1ncnc2c1ncn2[C@@H]1O[C@H](COP(=O)(O)O)[C@@H](O)[C@H]1O`, the activity, negative = cell killing is 20.2% (inactive).

For `CCCCCCCCCCCCCCCCC(C(=O)O)C(O)(CC(=O)O)C(=O)O` (stereo not given), the activity, negative = cell killing is -4.12% (inactive).

With `C[N+](C)(C)CC(O)CC(=O)[O-]` (stereo not given), the activity, negative = cell killing was -13.3% (inactive).

The values are drawn from PubChem BioAssay (NCATS).
